Source: PubChem BioAssay
Sm TGR block: blocks Schistosoma mansoni thioredoxin glutathione reductase; Q962Y6; purified TGR, DTNB reduction, TNB absorbance 405 nm; Potency, µM (series often up to 114 µM), for inactives: at the highest dose activity change, negative = inhibition, actives largely listed as inhibitors; 360,000 tested, 3% active; AID 485364; note: % is set by controls: 0 for no effect and ±100 for the full control effect; nearly all actives have a fitted effect of over 60% in size
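TGR 20 nM + NADPH 100 uM (dispensed conc.), cpd preinc 15 min RT; start with NADPH (500 uM addition) then DTNB (15 mM addition). Kinetic TNB absorbance, 405 nm filter. Four-parameter Hill fit across titration.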
LmPK inhibitor: inhibitors of Leishmania mexicana pyruvate kinase; Q27686; purified LmPK, Kinase-Glo ATP luminescence, 1 h; Potency, µM (highest dose often 57.5 µM), inactives show at the highest dose activity change, negative = inhibition, actives largely listed as inhibitors; 290,000 tested, 0.37% active; note: % is set by controls: 0 for no effect and ±100 for the full control effect
Target sequence (Q27686 whole entry, looked up): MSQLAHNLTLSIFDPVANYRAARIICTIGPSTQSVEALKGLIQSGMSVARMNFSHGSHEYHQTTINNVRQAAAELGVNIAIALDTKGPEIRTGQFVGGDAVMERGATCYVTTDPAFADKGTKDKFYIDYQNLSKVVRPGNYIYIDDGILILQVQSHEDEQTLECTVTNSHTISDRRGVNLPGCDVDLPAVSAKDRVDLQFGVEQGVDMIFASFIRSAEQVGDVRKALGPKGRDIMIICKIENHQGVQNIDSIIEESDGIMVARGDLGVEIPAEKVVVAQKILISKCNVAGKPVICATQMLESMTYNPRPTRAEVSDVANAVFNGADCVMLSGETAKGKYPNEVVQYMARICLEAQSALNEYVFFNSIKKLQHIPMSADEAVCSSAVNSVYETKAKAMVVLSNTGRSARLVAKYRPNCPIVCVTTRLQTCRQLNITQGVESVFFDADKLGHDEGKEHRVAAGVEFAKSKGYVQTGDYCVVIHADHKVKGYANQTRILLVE
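Purified LmPK (0.1 nM) converted ADP (0.1 mM) to ATP with PEP (0.5 mM) in imidazole buffer pH 7.2 with KCl and MgCl2, 1 h at room temperature. ATP was read by Kinase-Glo luminescence; data normalized to uninhibited and no-enzyme controls.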
Tb PYK inh: blocks Trypanosoma brucei pyruvate kinase. TbPYK enzyme, Kinase-Glo Plus ATP luminescence, 45 min. Q57TT1. Potency, µM (doses to about 76.8 µM), inactives show at the highest dose activity, negative = inhibition, usual class: inhibitors. 410,000 tested, 0.12% active; note: % is set by controls: 0 for no effect and ±100 for the full control effect; nearly all actives have a fitted effect of over 50% in size
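Enzyme and substrate buffer are dispensed first and compound is pin-transferred. ADP at 130 uM final then starts the reaction, which runs 45 min at room temperature. Detection reagent is added for 10 min before luminescence is imaged.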
Giardia FBPA inh-1: inhibitors of Giardia lamblia fructose-1,6-bisphosphate aldolase | purified Giardia FBPA | Potency, µM (doses to about 59.6 µM), inactives show at the top dose activity, negative = inhibition, hits mostly inhibitors | AID 2451 | 290,000 tested, 0.71% active | A8B2U2; note: % is set by controls: 0 for no effect and ±100 for the full control effect; nearly all actives have a fitted effect of over 55% in size
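Giardia FBPA (40 nM reagent) was preincubated 10 min at RT with compound (up to 57.5 uM final), then substrate plus GAPDH/TPI/NAD/arsenate coupling system with diaphorase/resazurin was added; resorufin fluorescence (525/598 nm) was read after 20 min.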
RE007 growth inh: less growth of the S. pombe RE007 Vpr strain | Potency, µM (doses to about 92.2 µM), inactives show at the top dose activity change, negative = less growth, actives largely listed as inhibitors | AID 651644 | 360,000 tested, 0.21% active | S. pombe RE007 Vpr strain, BacTiter-Glo ATP luminescence, 24 h; active = well fitted falling curve with a large enough effect; inconclusive = small, poorly fitted or top-dose-only effect; inactive = no such curve, though single readings can be large or run the other way; note: % is set by controls: 0 for no effect and ±100 for the full control effect; nearly all actives have a fitted effect of over 50% in size
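Fission yeast RE007 carrying one integrated HIV-1 vpr copy, seeded at OD 0.01 in PMG+AL medium with 23 nL pinned compound. Grown 24 h at 30 degrees; viability read by BacTiter-Glo luminescence after 5 min.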
NS1 function inh: influenza NS1 inhibition | Potency, µM (top dose mostly 46.1 µM), for the others: at the highest dose activity, positive = more growth | 270,000 tested, 0.4% active; calls by dose curve; note: actives are rising curves; nearly all actives have a fitted effect of over 50% in size
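Read-out: OD600 growth recovery of NS1-expressing budding yeast. Cells grown overnight at 30C in -URA glucose medium, washed, resuspended and diluted 1:100 in 2% galactose assay medium, pH 6.0. Same strain lacking NS1 served as positive control.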
Giardia growth: inhibitors of Giardia lamblia growth; shares compounds with Giardia FBPA inh-1; Giardia lamblia trophozoite growth inhibition; Potency, µM (top dose mostly 57.5 µM), for inactives: top-dose activity change, negative = inhibition, most hits filed as inhibitors; 1,500 tested, 5% active; AID 2785;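 note: trophozoites exposed to compound for 48 h at 37 °C; % is set by controls: 0 for no effect and ±100 for the full control effect; nearly all actives have a fitted effect of over 70% in size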
Mammalian tox: counter-screen for Giardia aldolase inhibitors: mammalian cell toxicity; shares compounds with Giardia FBPA inh-1; mammalian cell viability counter-screen, qHTS; Potency, µM (highest dose often 57.5 µM), inactives show at the top dose viability change, negative = toxicity, hits mostly inhibitors; 1,500 tested, 4% active; AID 2786;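 note: Chinese hamster ovary cells used as mammalian cytotoxicity surrogate; viability measured as cellular ATP by luminescence; compound exposure lasted 48 h before reading; % is set by controls: 0 for no effect and ±100 for the full control effect; nearly all actives have a fitted effect of over 60% in size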
Giardia FBPA inh-2: confirmation of Giardia fructose-bisphosphate aldolase inhibitors; purified Giardia aldolase enzyme activity, qHTS; Potency, µM (series often up to 57.5 µM), without a hit: at the highest dose activity change, negative = inhibition, actives largely listed as inhibitors; shares compounds with Giardia FBPA inh-1; 1,500 tested, 5% active; note: % is set by controls: 0 for no effect and ±100 for the full control effect; nearly all actives have a fitted effect of over 45% in size
Rabbit aldolase: rabbit FBP aldolase inhibition by Giardia aldolase hits; AID 2794; shares compounds with Giardia FBPA inh-1; 1,500 tested, 4% active; Rabbit muscle FBPA enzyme inhibition, selectivity counter-screen; Potency, µM (top dose mostly 57.5 µM), for inactives: at the highest dose activity, negative = inhibition, most hits filed as inhibitors; note: % is set by controls: 0 for no effect and ±100 for the full control effect; nearly all actives have a fitted effect of over 60% in size
GAPDH counter: GAPDH inhibition flagged for Giardia aldolase hits; shares compounds with Giardia FBPA inh-1; GAPDH coupling enzyme counterscreen, biochemical, qHTS; Potency, µM (highest dose often 57.5 µM), inactives show at the highest dose activity change, negative = inhibition, hits mostly inhibitors; 1,500 tested, 6% active; note: % is set by controls: 0 for no effect and ±100 for the full control effect; nearly all actives have a fitted effect of over 55% in size
Active calls of the source: *; ? = inconclusive; · = not tested or not shown; ! = not confirmed by another sample; [ ] = remark or other dose. Rows were chosen to be rich in hits. Some 3.5% of all compounds tested hit in one or more screens of this group. Unless noted, calls come from the whole dose curve; as a rule, active = well fitted curve in the direction sought with a large enough effect; inconclusive = small, poorly fitted or top-dose-only effect, or another doubt; inactive = no such curve, though single readings can be large; an effect the other way counts as inactive or inconclusive. Potency is the fitted concentration of half-maximal effect.

SMILES | Sm TGR block | LmPK inhibitor | Tb PYK inh | Giardia FBPA inh-1 | RE007 growth inh | NS1 function inh | Giardia growth | Mammalian tox | Giardia FBPA inh-2 | Rabbit aldolase | GAPDH counter
CCOc1ccc(C2C(C(=O)Nc3ccccc3OC)=C(C)Nc3c(C(=O)Nc4cccc(C)c4)cnn32)cc1 (stereo not drawn) | 11% | · | -10% | · | · | · | · | · | · | · | ·
Cc1ccc(C)c(N2CCN(S(=O)(=O)c3cc(C(=O)Nc4cc(Cl)cc(Cl)c4)ccc3F)CC2)c1 | 9% | · | -2% | · | · | · | · | · | · | · | ·
CCn1c(=O)c(C(=O)CN(C)Cc2cccc(OC)c2OC)c(N)n(Cc2ccccc2)c1=O | -1% | -1% | 17% | 16µM* | -5% | -3% | 34% | -7% | 2% | 4% | -9%
Cc1ccc(CNC(=O)CN2C(=O)CSc3ccc(S(=O)(=O)N(C)C)cc32)cc1 | 3% | · | 3% | · | · | · | · | · | · | · | ·
O=[N+]([O-])c1ccccc1S(=O)(=O)N1CCN(Cc2ccsc2)CC1 | -5% | -1% | -9% | 20µM* | -19% | -14% | -17% | 0% | -4% | -1% | 3%
CCC1=C2CC[C@H]3C(=O)N(CC)C(=O)[C@H]3[C@H]2[C@@]2(Cc3ccccc3)C(=O)N(CCOC)C(=O)N2C1=O | · | · | · | 1% | · | · | · | · | · | · | ·
Cc1ccc(N2C(=O)c3ccccc3C2Nc2ccccc2F)nc1 (stereo not drawn) | 36% | 6% | 1% | -15% | -14% | -70% | · | · | · | · | ·
COc1cccc(NC(=S)NC(=O)c2cccnc2)c1 | 11µM* | -7% | -7% | 3.5µM* | 0% | -4% | -58%[38.3 µM] | -10% | 0% | -4% | 2%
O=C(Oc1csc(=S)n1C(=O)c1ccccc1)c1ccccc1 | -18% | -22% | ? | 8% | 136% | 0% | · | · | · | · | ·
Clc1cccc(OCCn2ccnc2)c1 | 0% | -3% | 10% | 35µM* | 7% | 10% | ? | 11% | 11% | 11% | 18%
NC(=O)c1c(NC(=O)c2ccc([N+](=O)[O-])o2)sc2c1CCCC2 | -23% | -4% | 0% | 6% | -10% | -16% | · | · | · | · | ·
O=[N+]([O-])c1ccc(O)c(/C=N/Nc2ccccn2)c1 | -6% | 9% | -4% | 5µM* | ? | -28% | ? | 20µM* | ? | 4% | -28%
CC(=O)Oc1ccc(C2(c3ccc(OC(C)=O)cc3)Oc3ccccc3NC2=O)cc1 | · | · | -5% | · | · | · | · | · | · | · | ·
Cc1ccc(NC(=O)c2oc3ccccc3c2NC(=O)c2ccc(F)c(F)c2)cc1 | -2% | · | -1% | · | · | · | · | · | · | · | ·
COc1ccccc1NC(=O)Cn1c(=O)n(-c2ccc(C)cc2)c(=O)c2c1cnn2C | 9% | · | 1% | · | · | · | · | · | · | · | ·
C=CCNC(=S)NN=C1CCC(c2ccccc2)CC1 (stereo not drawn) | -12% | 5% | 0% | 7.9µM* | 6% | -7% | 7%[38.3 µM] | ? | -26% | 5% | 2%
CCOC(=O)C1=C(O)/C(=C/c2ccc(CNC(=O)C(=O)Nc3ccc(C)cc3)o2)N=C1C | 18µM* | -4% | -10% | 4.5µM* | 1% | 22% | ? | ? | -28% | -13% | 6%
Cc1cc(O)c(Sc2ncn[nH]2)cc1NS(=O)(=O)c1ccc(Cl)cc1 | -25% | · | 11% | · | 2% | · | · | · | · | · | ·
Cc1ccccc1CNC(=O)c1ccc(CS(=O)Cc2ccc(Cl)cc2)o1 (stereo not drawn) | -4% | · | 0% | · | · | · | · | · | · | · | ·
N#Cc1ccc(N=c2ssnc2Cl)cc1 | ? | -2% | 14µM* | 16µM* | 35µM*! | -109% | -8% | -12% | -23% | 40µM* | 11%
COc1ccccc1NC(=S)N(Cc1ccc(C)cc1)Cc1ccccn1 | 5% | -1% | -5% | 18µM* | 6% | · | 60% | -7% | 6% | 11% | 18%
O=C(CC1Oc2ccccc2NC1=O)NCc1ccccc1 (stereo not drawn) | 0% | -3% | 1% | 2% | 2% | 4% | · | · | · | · | ·
Nn1cnnc1N/N=C/c1ccc(F)cc1 | -13% | -3% | -7% | 20µM* | 6% | -22% | 12% | 9% | ? | -11% | ?
O=C(N/N=C/c1ccc([N+](=O)[O-])cc1)c1ccc(NS(=O)(=O)c2cccs2)cc1 | -3% | · | -3% | · | 0% | · | · | · | · | · | ·
O=C(O)c1cccc(-n2c(-c3cnccn3)n[nH]c2=S)c1 | 5% | 3% | -19% | 20µM* | -2% | · | 10%[10.4 µM] | -1% | 0% | 3% | 8%
OC(CNc1ccccc1)Cn1ccc2ccccc21 (stereo not drawn) | · | 1% | -12% | 18µM* | -12% | 6% | ? | -4% | -4% | 1% | 4%
Cn1c(=O)[nH]c(=O)c2c1[nH]c(=S)n2CCCc1ccccc1 | 0% | -23% | ? | 3.5µM* | 8% | -3% | -10%[38.3 µM] | -3% | -12% | 35µM* | -1%
CNC(=O)CCCN1C(=O)CCn2nc(-c3cn(C)c4ccccc34)cc21 | 0% | · | -10% | · | · | · | · | · | · | · | ·
CCOc1ccccc1NS(=O)(=O)c1c(C)noc1C | -17% | 0% | -2% | 13µM* | -6% | -6% | -28% | 0% | ? | ? | 40µM*
